We go through 21 compounds from PubChem BioAssay AID1611 (NINDS Approved Drug Screening Program, 2009).

This experiment is described as follows: inducers of human heat shock response, cell-based, HSE luciferase (AID 1611). The note with it: human cells, HSE-luciferase heat shock reporter; stronger effect = higher value.
For the compound `CCCCOc1ccc(CC(=O)NO)cc1`, the fold change is 0.79.
Turning to `CC(CN(C)C)CN1c2ccccc2CCc2ccccc21` (stereo unspecified), the fold change amounted to 1.16.
As to `O=C(O)c1ccccc1O`, the fold change worked out at 0.73.
Turning to `CC(C)(C)NCC(O)c1cc(O)cc(O)c1` (stereo unspecified), the fold change was 0.99.
Regarding `C[C@H](CS)C(=O)N1CCC[C@H]1C(=O)O`, the fold change came to 0.72.
With `CCCC(CCC)C(=O)O`, the fold change worked out at 0.91.
With `COC1=CC(=O)C[C@@H](C)[C@]12Oc1c(Cl)c(OC)cc(OC)c1C2=O` the figure was 0.94.
Consider `Cc1ccc(/C(=C\CN2CCCC2)c2ccccn2)cc1`, for which the fold change turned out to be 0.61.
For `NNc1nncc2ccccc12`, the fold change was 1.1.
The same measure for `N[C@@H](CCC(=O)N[C@@H](CS)C(=O)NCC(=O)O)C(=O)O`: 1.11; for `COC(=O)C1=C(C)NC(C)=C(C(=O)OC)C1c1ccccc1[N+](=O)[O-]`: 1.12.
As to `C[N+]1(C)C2CC[C@H]1CC(OC(=O)C(O)c1ccccc1)C2` (stereo partly specified), the fold change turned out to be 1.16.
For `CN[C@@H]1[C@H](O)[C@H](NC)[C@H]2O[C@@]3(O)C(=O)C[C@@H](C)O[C@H]3O[C@@H]2[C@H]1O`, the fold change is 1.27.
With `Cn1c(=O)c2[nH]cnc2n(C)c1=O` the figure was 1.18; with `CC(C)NCC(O)COc1ccc(CC(N)=O)cc1` (stereo unspecified), 0.76.
On to `CCCc1ncc(C[n+]2ccccc2C)c(N)n1`, for which the fold change came out at 1.19.
`Cc1ccccc1OCC(O)CO` (stereo unspecified): the fold change turned out to be 0.73.
In the case of `C[N+](C)(C)CCO`, the fold change came out at 0.93.
Turning to `Cc1nnc(SCC2=C(C(=O)O)N3C(=O)[C@@H](NC(=O)Cn4cnnn4)[C@H]3SC2)s1`, the fold change is 0.8.
As for `CCN(CC)CCNC(=O)c1cc(Br)c(N)cc1OC`, the fold change turned out to be 1.36.
The same measure for `CN(C)c1ccc(C(=C2C=CC(=[N+](C)C)C=C2)c2ccc(N(C)C)cc2)cc1`: 1.22.
